Assay results: PubChem BioAssay AID1688 (National Center for Advancing Translational Sciences (NCATS), 2009)
About 2,400 (1.1%) of roughly 220,000 compounds were called active. Not shown: some 7% with an inconclusive outcome. What follows is part of a selection rich in actives, with near analogues and random picks from the rest. A number with no mark means an inactive call. Calls come from the whole dose curve; as a rule, active = well fitted inhibition curve with a large enough effect; inconclusive = small, poorly fitted or top-dose-only effect, or effect the other way; inactive = no such curve, though single readings can be large or run the other way.

Test: qHTS Multiplex Assay to Identify Dual Action Probes in a Cell Model of Huntington: Aggregate Formation (GFP); note: nearly all actives have a fitted effect of over 60% in size
Conditions: PC12 HttQ103-GFP aggregates, Acumen cytometry, 40 h; series mostly up to 9.22 µM; activity change, negative = inhibition: at the top concentration
In short: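 PC12/HTTQ103-GFP, ecdysone-inducible; teb 100 nM; cpd qHTS titration; GFP aggregates read on laser cytometer, Ex 488/Em 500-530 nm.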
% is set by controls: 0 for no effect and ±100 for the full control effect; potency is the fitted concentration of half-maximal effect.

| Structure (SMILES) | activity change, negative = inhibition | Potency |
| --- | --- | --- |
| CC(NC(=O)C(C)(C)C)C(c1cccs1)N1CCN(Cc2ccccc2)CC1 (stereo unspecified) | 0.443% |  |
| Oc1ccccc1N1CCN(c2ncnc3sc(-c4ccccc4)cc23)CC1 | 5.69% |  |
| O=C(Nc1cn(-c2ccccc2)nc1-c1ccccc1)c1ccccc1 | -21% [at 46.1 µM] |  |
| CN(c1ccccc1)S(=O)(=O)c1cc(C(=O)OCC(=O)N2CCN(C(=O)c3ccco3)CC2)ccc1Cl | 2.29% [at 46.1 µM] |  |
| COc1ccc(Cc2nnc(N/N=C/c3ccccc3O)[nH]c2=O)cc1OC |  | 1.26 µM (active) |
| Cc1ccc(NC(=O)C(C)c2cccc(C(=O)c3ccccc3)c2)cc1 (stereo unspecified) |  | 25.1 µM (active) |
| CN(NC(=O)c1ccccc1F)c1nc(C(F)(F)F)nc2ccccc12 | -0.998% [at 46.1 µM] |  |
| Cc1ccc(-c2c[n+](=O)c3c(n2[O-])CCC3)cc1 | -12.9% |  |
| COCCn1c(CN(Cc2ccccc2)Cc2ccccc2)nc2c1c(=O)n(C)c(=O)n2C | -8.79% [at 46.1 µM] |  |
| CC1CC(=O)Nc2ccccc2N1S(=O)(=O)c1cccs1 (stereo unspecified) | 3.13% |  |
| Cc1cc(C)cc(NS(=O)(=O)c2ccc(F)cc2)c1 | 23.6% |  |
| CCC(C)N1C(=S)SC(C)(C)C1N(O)C(=O)NC1CCCCC1 (stereo unspecified) | 36.2% |  |
| CCOC(=O)CNC(=O)CSc1nnnn1-c1cc(C)ccc1C | 14.2% [at 46.1 µM] |  |
| CCn1c(/C=C/c2ccc([N+](=O)[O-])o2)nc2ccccc2c1=O |  | 11.2 µM (active) |
| O=C(OCc1ccccc1)c1ccc(O)cc1 | 6.43% [at 46.1 µM] |  |
| Cc1cc(Cl)c(S(=O)(=O)NCC2CCCO2)cc1OCC(N)=O (stereo unspecified) | -10.1% [at 46.1 µM] |  |
| Cc1cc(Cl)ccc1NNC(=O)c1snnc1C | 3.92% |  |
| Nc1ccc(C(=O)OCC(=O)NC2CCS(=O)(=O)C2)cc1[N+](=O)[O-] (stereo unspecified) | 1.88% |  |
| CC1CCN(c2c(NCc3ccc(C(=O)NCc4ccccc4)cc3)c(=O)c2=O)CC1 | 3.19% |  |
| O=c1c2ccccc2cnn1Cc1n[nH]c(=S)n1-c1ccccc1F | -0.823% |  |
| COc1cc(OC)c(OC)cc1/C=N/Nc1ncnc2c1[nH]c1ccc(C)cc12 | -13.5% |  |
| COCCN1C(=O)N[C@@H](c2ccccc2)C(C(=O)OC)=C1C | 17.3% [at 46.1 µM] |  |

| Structure (SMILES) | activity change, negative = inhibition | Potency |
| --- | --- | --- |
| CCn1c2ccccc2c2cc(NC(=O)CNC)ccc21 | -17.5% |  |
| Fc1ccc2[nH]c3c(N4CCN(Cc5ccc6c(c5)OCO6)CC4)ncnc3c2c1 |  | 3.55 µM (active) |
| CCc1cc2c(N3CCN(c4nnc(CC)s4)CC3)ncnc2s1 |  | 17.8 µM (active) |
| Nc1ccc(C(=O)Nc2ccccc2N)cc1 | 2.49% [at 46.1 µM] |  |
| O=C(Nc1cc(C(F)(F)F)ccc1Cl)c1cc(C2CC2)on1 | -12.3% [at 46.1 µM] |  |
| O=C(Nc1nncs1)c1cccc(S(=O)(=O)N2CCCCC2)c1 | -10.1% [at 46.1 µM] |  |
| O=c1c2c(ncn1Cc1ccccc1)nc1n2CCC1 | -20.5% [at 46.1 µM] |  |
| O=S(=O)(Nc1ccccc1N1CCOCC1)c1ccc(Cl)s1 | -24.5% [at 46.1 µM] |  |
| CN(c1ccccc1)S(=O)(=O)c1cc(C(=O)Nc2nc3ccccc3[nH]2)ccc1Cl |  | 11.2 µM (active) |
| COc1ccc(NC(=O)C(C)SCc2ccccc2)cc1 (stereo unspecified) | 9.72% |  |
| COc1ccc(C(=O)N/N=C(\C)CC(=O)Nc2ccc(Cl)cn2)cc1 | 5.22% |  |
| CN(CC(O)COc1ccc(S(=O)(=O)N2CCOCC2)cc1Cl)C1CCCCC1 (stereo unspecified) | -4.06% |  |
| COC(=O)/C=C(\Oc1ccccc1)C1(O)CCCCC1 | 13.9% |  |
| COC(=O)c1ccc(NC(=O)c2ccccc2NS(=O)(=O)c2ccccc2)cc1 |  | 11.2 µM (active) |
| COc1ccc2c(c1)OC(O)(C(F)(F)C(F)F)CC2=O (stereo unspecified) |  | 20 µM (active) |
| COc1ccc(Cl)cc1C(=O)NNC(=O)c1nc2nc(C)cc(C)n2n1 | 16.4% |  |
| O=C(c1c(Cl)cccc1Cl)N1CCN(c2cccc3[nH]ccc23)CC1 | -14% |  |
| C=CCNC(=S)NNC(=O)c1cc(Cl)ccc1OC | 2.51% |  |
| Cc1ccc(Cl)c(OCC(=O)NN2CCN(C)CC2)c1 | 10.6% |  |
| Cc1ncn2cc(-c3ccc(Cl)cc3Cl)[nH]c(=O)c12 | -41.8% |  |
| Cc1nc2ccccc2c(-c2ccccc2)c1C(=O)c1ccccc1 | -13.7% [at 46.1 µM] |  |
| NC(=O)C(=O)N/N=C/c1ccc([N+](=O)[O-])o1 | -100% [at 46.1 µM] |  |

| Structure (SMILES) | activity change, negative = inhibition | Potency |
| --- | --- | --- |
| CCOC(=O)CSc1nnc(NC(=O)c2cccc(S(=O)(=O)N3CCCC3)c2)s1 |  | 1 µM (active) |
| CC(=O)Nc1cccc(OCC(=O)/C=C2\N(C)c3ccccc3C2(C)C)c1 |  | 11.2 µM (active) |
| Fc1ccccc1/C=N/n1c(-c2cccnc2)n[nH]c1=S | -12.6% |  |
| Cc1cc(NCc2cccnc2)no1 | -1.89% |  |
| Cc1nc(SCC(=O)N2CCc3ccccc3C2)c2c(C)c(C)sc2n1 |  | 14.1 µM (active) |
| CCOc1cccc(NC(=O)CC#N)c1 |  | 1.78 µM (active) |
| COCCn1c(C)cc(C(=O)CSc2nc3ccccc3c(=O)n2C(C)COC)c1C (stereo unspecified) | -9.69% [at 46.1 µM] |  |
| COc1ccc(Cn2c(=O)sc3ccccc32)cc1OC |  | 0.631 µM (active) |
| CCC(=O)N1CCCc2ccccc21 | -7.24% |  |
| CCOC(=O)c1c(NC(=O)NC(C)(C)C)sc2c1CCN(C)C2 | 24.2% |  |
| CC(C)(C)NC(=O)/C(=C/c1cccnc1)NC(=O)c1ccco1 | 22.8% |  |
| c1ccc(Cc2cc[n+](Cc3ccccc3)cc2)cc1 | -10.7% |  |
| CC(C)(C)c1nnc(NC(=O)C2c3ccccc3Oc3ccccc32)s1 | -14.3% |  |
| Cn1nnc(NC(=S)NC(=O)c2ccccc2)n1 | 11.7% |  |
| COc1ccc(NC(=O)C(Br)C(C)C)cc1 (stereo unspecified) |  | 0.891 µM (active) |
| COc1ccc(-c2cc(C(F)(F)F)nc(S(C)(=O)=O)n2)cc1OC |  | 10 µM (active) |
| O=C(NC(Nc1nc2ccc([N+](=O)[O-])cc2s1)(C(F)(F)F)C(F)(F)F)c1ccccc1 |  | 0.126 µM (active) |
| CCc1cc2c(NC3CCCC3)ncnc2s1 | -17.1% |  |
| O=C(O)CCCCCNc1ncnc2ccc(Br)cc12 | -18.6% |  |
| Cc1c(NC(=O)CN2C(=O)C(=O)N(Cc3ccccc3)C2=O)c(=O)n(-c2ccccc2)n1C | 0.334% |  |
| O=C(NCCCn1ccnc1)C(=O)NCC1OCCN1S(=O)(=O)c1cc(F)ccc1F (stereo unspecified) | 8.85% |  |
| c1ccc(-c2nc(NCc3ccco3)c3ccccc3n2)cc1 | 11.2% [at 46.1 µM] |  |

| Structure (SMILES) | activity change, negative = inhibition | Potency |
| --- | --- | --- |
| O=C(/C=C/Nc1ccc(S(=O)(=O)Nc2cnc3ccccc3n2)cc1)c1cccnc1 | -17.6% |  |
| CCNc1nc(Oc2ccc(C(=O)OC)cc2)nc(N2CCOCC2)n1 | 12.1% |  |
| COc1cccc(/C=N/NC(=O)c2cccc([N+](=O)[O-])c2)c1OS(=O)(=O)c1ccc(C)cc1 | -13.7% [at 46.1 µM] |  |
| Cc1c(C(=O)OC(C)C)sc(NC(=O)c2cccnc2)c1C#N |  | 11.2 µM (active) |
| CC(=O)Nc1ccc(NC(=O)c2sc3nc4c(c(-c5ccc(C)cc5)c3c2N)CCC4)cc1 | 16.4% [at 46.1 µM] |  |
| CN(NC(=O)c1ccccc1)c1nc2ccccc2nc1C(F)(F)F | -19.7% [at 46.1 µM] |  |
| Fc1ccc(-c2csc(-c3ccc(C4SCCS4)cc3)n2)cc1F | -8.2% |  |
| Cc1noc(C)c1C(=O)OCC(=O)/C=C1\N(C)c2ccccc2C1(C)C | -17% [at 46.1 µM] |  |
| COc1cccc(NC(=O)CN(C)S(=O)(=O)c2ccc(C)cc2)c1 | 28% [at 46.1 µM] |  |
| Cc1ccc(NC(=O)Cn2nc(C)c3ccccc3c2=O)c(C)c1 | -23.1% [at 46.1 µM] |  |
| CCOc1cc(N2CCOCC2)c(OCC)cc1NC(=O)c1cc(C)nc2ccccc12 | 6.16% |  |
| CC1(C)CC(=O)c2ccc(O)cc2O1 | 32.4% [at 46.1 µM] |  |
| O=C(Nc1ccc(N2CCN(C(=O)c3ccccc3)CC2)c(Cl)c1)c1cccnc1 |  | 22.4 µM (active) |
| Cc1nnc(-c2ccc(Oc3ccc(C)c(C)c3)c([N+](=O)[O-])c2)o1 |  | 11.2 µM (active) |
| CCCCNC(=O)OCCSCCS(=O)(=O)c1ccc(Cl)cc1 | 6.92% |  |
| CC(C)Sc1nnc([C@H](Cc2ccccc2)NC(=O)OC(C)(C)C)o1 | 9.88% |  |
| COC(=O)c1ccc(CN(c2ccccc2OC)S(=O)(=O)c2cccs2)o1 | -2.95% [at 46.1 µM] |  |
| O=C(NCc1cccnc1)C(=O)Nc1nc(-c2ccccc2)cs1 | -4.94% |  |
| Cc1cc(Nc2ccc(Cl)cc2)nc(N2CCOCC2)n1 | -1.57% |  |
| COc1cccc(NC(=O)c2ccc(S(=O)(=O)N(C)C)cc2)c1 | 11% [at 46.1 µM] |  |
| CCOC(=O)c1cc(NC(=O)c2cccnc2)cc(C(=O)OCC)c1 | 2.09% [at 46.1 µM] |  |
| Cn1cc(S(=O)(=O)NC(c2ccccc2)c2ccccc2)c(=O)n(C)c1=O | 25.8% |  |

| Structure (SMILES) | activity change, negative = inhibition | Potency |
| --- | --- | --- |
| CC(CO)(CO)NC(=O)c1ccc(=O)[nH]n1 | 11.4% |  |
| O=c1[nH]n2c(-c3ccccc3)nc(O)c2c2ccccc12 | -14.4% |  |
| CC(O)COc1ccccc1 (stereo unspecified) | -7.24% [at 46.1 µM] |  |
| O=C(CCCN1C(=O)/C(=C/c2ccco2)SC1=S)Nc1ccccc1 |  | 25.1 µM (active) |
| COC(=O)c1ccc(CSc2ccccc2C)o1 | -0.648% [at 46.1 µM] |  |
| CN1/C(=C\C(=O)c2cccnc2Cl)C(C)(C)c2ccccc21 | -10.9% [at 46.1 µM] |  |
| COc1ccc(S(=O)(=O)N(CC(=O)N/N=C/c2ccccc2C(=O)O)c2ccccc2OC)cc1 | 12.6% |  |
| O=C(Nc1nnc(-c2ccco2)o1)c1ccc(S(=O)(=O)N2CCOCC2)cc1 | -4.11% [at 46.1 µM] |  |
| O=C(Nc1ccc(Br)cn1)C1CCN(S(=O)(=O)c2cccs2)CC1 | -30.3% |  |
| COc1ccc(-c2csc(NC3OC(=O)c4ccccc43)n2)cc1 (stereo unspecified) | -6.69% |  |
| CCOC(=O)c1sc(NC(=O)CSc2ncccn2)c(C#N)c1C | -1.2% [at 46.1 µM] |  |
| C=CCSc1nc(N)cc(=O)[nH]1 | 2.34% |  |
| CCc1ccc(NC(=O)N2CCN(c3ccccc3)CC2)cc1 | 6.28% [at 46.1 µM] |  |
| CC(=O)NC(=O)c1ccccc1O | 1.25% [at 46.1 µM] |  |
| Cc1cc(-c2ccccc2)n2nc(C)c(-c3ccccc3)c2n1 | -11.2% [at 46.1 µM] |  |
| Cc1cc(N)n(-c2ccc(S(=O)(=O)N3CCCC3)cc2[N+](=O)[O-])n1 | -12.1% |  |
| CCCc1ccc(-c2c(C)sc(NC(=O)c3ccnn3C)c2C#N)cc1 |  | 7.08 µM (active) |
| c1ccc2c(c1)OCC(CNc1ncnc3nc[nH]c13)O2 (stereo unspecified) | -28.7% [at 46.1 µM] |  |
